# Laboratory results taken from PubChem BioAssay.
# Where “and” joins values, the source holds several entries; their conditions need not be identical. Identical values can stand only once. Inconclusive results are not listed. Calls of active or inactive are those of the source. Unless noted, the rule behind the calls is not given here.
# How the values were obtained:
# [1] = viability loss in pontine glioma line – cell-based, SU-DIPG-XVII, MIPE5.0, CellTiter-Glo, qHTS, dose response (AID 1347060; cut-off not given, nearly all actives have AC50 up to about 26 µM); conditions: CellTiter-Glo ATP luminescence
# [2] = viability loss in pontine glioma line – cell-based, SU-DIPG-XIII, MIPE4.0, CellTiter-Glo, qHTS, dose response (AID 1347061; cut-off not given, nearly all actives have AC50 up to about 37 µM;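 note: cells exposed to compound for 48 hours before readout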); conditions: CellTiter-Glo ATP luminescence
# [3] = viability loss in pontine glioma line – cell-based, JHH-DIPG-1, MIPE4.0, CellTiter-Glo, qHTS, dose response (AID 1347062; cut-off not given, nearly all actives have AC50 up to about 27 µM); conditions: JHH-DIPG-1 viability, CellTiter-Glo ATP luminescence
# [4] = viability loss in pontine glioma line – cell-based, SU-DIPG-IV, MIPE4.0, CellTiter-Glo, qHTS, dose response (AID 1347063; cut-off not given, nearly all actives have AC50 up to about 30 µM;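 note: compound exposure lasted 48 hours before the viability readout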); conditions: CellTiter-Glo ATP luminescence
# [5] = growth inhibition of DIPG cells – cell-based, MIPE4.0 library, CellTiter-Glo luminescence, qHTS (AID 1347066; cut-off not given, nearly all actives have AC50 up to about 30 µM;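 note: cells exposed to compound for 48 hours before readout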); conditions: SU-DIPG-VI viability, CellTiter-Glo ATP luminescence
# [6] = JHH-DIPG-1 glioma cell viability, MIPE5.0 library, CellTiter-Glo luminescence, qHTS (AID 1347067; cut-off not given, nearly all actives have AC50 up to about 26 µM;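 note: cells exposed to compound for 48 hours before readout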); conditions: JHH-DIPG-1 glioma viability, CellTiter-Glo ATP luminescence
# [7] = growth inhibition of DIPG cells – cell-based, MIPE5.0 library, qHTS (AID 1347068; cut-off not given, nearly all actives have IC50 up to about 30 µM); conditions: SU-DIPG-XXV viability
# [8] = tested on: Aerobactin synthetase IucA (Klebsiella pneumoniae); test: inhibition of K. pneumoniae IucA enzyme – biochemical, Tocris library, absorbance (AID 1345561); conditions: purified IucA enzyme assay, absorbance (OD) read-out; stronger effect = lower value;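 tested at 8 µM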;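 note: 100% = enzyme without compound and 0% = no enzyme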
# [9] = tested on: Neuropilin-2 / VEGF-C interaction (human); test: small molecules blocking Neuropilin-2/VEGF-C interaction – biochemical, microplate binding format, z-score (AID 743281); conditions: microplate NRP2/VEGF-C binding assay; stronger effect = lower value
# [10] = signal quenchers or enhancers, Cy5 substrate/SSB – biochemical, NIH Clinical Collection, E. coli SSB, artefact control for HCV NS3 helicase inhibitor project (AID 743268); conditions: Cy5-oligo bound E. coli SSB, fluorescence interference
# [11] = tested on: Hepatitis C virus NS3 helicase; test: blockers of NS3h binding to DNA – biochemical, fluorescence polarization, NIH Clinical Collection, primary screen (AID 743270); conditions: NS3 helicase binding to Cy5-dT15 DNA, stronger effect = higher value, concentration not given here
# [12] = target: Single-stranded DNA-binding protein (Escherichia coli (strain K12)) (UniProt P0AGE0); test: SSB-ssDNA binding inhibitors – biochemical, fluorescence polarization, NIH Clinical Collection, counter-screen for HCV NS3 helicase inhibitor project (AID 743271; in the data active = inhibition above about 28%); conditions: E. coli SSB-DNA binding, stronger effect = higher value, concentration not given here
# [13] = compounds distorting NS3 helicase fluorescence signal – biochemical, NIH Clinical Collection, artefact control for HCV NS3 helicase inhibitor project (AID 743272); conditions: fluorescence interference counterscreen, HCV NS3 helicase assay; stronger effect = lower value;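 note: HCV NS3 helicase with a Cy5 labelled single stranded DNA probe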
# [14] = growth inhibition, single agent or in combination, cell-based, chromothripsis tumors, cisplatin or BGB combos (AID 1671449; in the data active = inhibition above about 80%;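 note: cells exposed for 96 hours; 0% = vehicle DMSO and 100% = killing by high DMSO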); conditions: LFS_MB_P medulloblastoma cells
# [15] = growth inhibition, single agent and combos, cell-based, chromothripsis tumors, cisplatin or BGB combos (AID 1671450; in the data active = inhibition above about 80%;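 note: cells exposed to compound for four days; 0% = vehicle DMSO and 100% = cell killing by high DMSO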); conditions: HDN33 neuroblastoma cells, stronger effect = higher value
# [16] = growth inhibition, single agents and combos, ICB984, cell-based, cisplatin or BGB combos, synergistic combos for chromothripsis tumors (AID 1671451); conditions: ICB984 medulloblastoma cells, drug combinations, stronger effect = higher value;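 note: cells exposed for 96 hours before readout; 0% = vehicle DMSO and 100% = killing by high DMSO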
# [17] = growth inhibition, single agents and combos, HTB85, cell-based, BGB or cisplatin IC20 combos, synergistic combos for chromothripsis tumors (AID 1671453; in the data active = inhibition above about 80%;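 note: cells exposed for 96 hours before readout; 0% = vehicle DMSO and 100% = high DMSO killing control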); conditions: HTB85 osteosarcoma cells, drug combinations, stronger effect = higher value
# [18] = tested on: F380Y/beta4; test: BK channel mutant inhibitors and activators – cell-based, U2OS BacMam, thallium flux, beta subunits, selectivity assay, profiling panel (AID 1259406;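 active = thallium flux through the channel raised or lowered by more than 3 SD from vehicle-only wells, actives on both sides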;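 note: initial slope of Thallos dye fluorescence rise after thallium is added; log ratio against the mean of 0.3% DMSO vehicle wells on the same plate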); conditions: U2OS BacMam BK variants, at 30 µM
# [19] = target: Calcium-activated potassium channel subunit alpha-1 (Homo sapiens) + Leucine-rich repeat-containing protein 26 (Homo sapiens) (UniProt Q12791+Q2I0M4); test: as above; conditions: U2OS BacMam BK variants, F380Y/Slo1WT/gamma1, at 30 µM
# [20] = tested on: R275C/beta4; test: as above; conditions: U2OS BacMam BK variants, at 30 µM
# Sequence of Calcium-activated potassium channel subunit alpha-1 (Homo sapiens) + Leucine-rich repeat-containing protein 26 (Homo sapiens) (Q2I0M4 whole entry, looked up, one chain of several): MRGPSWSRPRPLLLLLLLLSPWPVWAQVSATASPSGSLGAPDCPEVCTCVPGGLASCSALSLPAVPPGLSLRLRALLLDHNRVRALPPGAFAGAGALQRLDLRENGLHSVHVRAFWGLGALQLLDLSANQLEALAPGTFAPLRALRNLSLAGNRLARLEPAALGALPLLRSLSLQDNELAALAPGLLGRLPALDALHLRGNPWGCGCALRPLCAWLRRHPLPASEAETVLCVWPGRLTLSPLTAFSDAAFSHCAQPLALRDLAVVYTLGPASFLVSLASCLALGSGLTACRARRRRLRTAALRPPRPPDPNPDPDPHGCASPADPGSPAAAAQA
smiles,measurement,setting,value
CN(C)[C@@H]1C(=O)C(C(N)=O)=C(O)[C@@]2(O)C(=O)C3=C(O)c4c(O)cccc4[C@@](C)(O)[C@H]3C[C@@H]12,outcome,[1],inactive
same,outcome,[2],inactive
same,outcome,[3],inactive
same,outcome,[4],inactive
same,outcome,[5],inactive
same,outcome,[6],inactive
same,outcome,[7],inactive
O=c1[nH]oc2c1CCNC2,remaining activity,[8],79% (inactive)
Clc1ccc(CO/N=C(\Cn2ccnc2)c2ccc(Cl)cc2Cl)c(Cl)c1,outcome,[9],inactive
O=P1(N(CCCl)CCCl)NCCCO1 (stereo not given),fluorescence ratio,[10],1.07 (inactive)
same,inhibition,[11],-4.09% (inactive)
same,inhibition,[12],1.05% (inactive)
same,fluorescence ratio,[13],0.99 (inactive)
same,outcome,[1],inactive
same,outcome,[2],inactive
same,outcome,[3],inactive
same,outcome,[4],inactive
same,outcome,[5],inactive
same,outcome,[6],inactive
same,outcome,[7],inactive
same,inhibition,"[14]; at 0.5 µM, stronger effect = higher value",-6.53% (inactive) and -7.84% (inactive)
same,inhibition,"[14]; measured here: combination with BGB IC20, at 0.005 µM",2.32% and -13.2%
same,inhibition,"[14]; measured here: combination with BGB IC40, at 0.005 µM",-6.39% and -22.4%
same,inhibition,"[14]; measured here: combination with BGB IC40, at 0.05 µM",-5.95% and 13%
same,inhibition,"[14]; measured here: combination with cisplatin, at 0.5 µM, stronger effect = higher value",-9.48% and -17.9%
same,inhibition,"[14]; measured here: combination with cisplatin, at 5 µM, stronger effect = higher value",-25.8% and -37.1%
same,inhibition,"[15]; BGB combo, at 5 µM",-38.1% and 11.3%
same,inhibition,[15]; at 0.5 µM,-28.6% (inactive) and -1.03% (inactive)
same,inhibition,"[15]; cisplatin combo, at 5 µM",-13.9% and -0.927%
same,inhibition,"[15]; measured here: with BGB IC20 combination, at 0.5 µM",-28.4% and 3.51%
same,inhibition,"[15]; measured here: with cisplatin IC20 combination, at 0.5 µM",-36.3% and 6%
same,inhibition,"[15]; single agent, at 5 µM",-28.1% and -8.82%
same,inhibition,"[16]; BGB IC20 combo, at 0.005 µM",-3.81% and -12.8%
same,inhibition,"[16]; BGB IC40 combo, at 0.005 µM",-4.33% and -15%
same,inhibition,"[16]; BGB IC40 combo, at 0.05 µM",-3.91% and -28.7%
same,inhibition,[16]; at 0.5 µM,-31.6% (inactive) and -25.4% (inactive)
same,inhibition,"[16]; cisplatin combo, at 0.05 µM",-7.65% and -28.7%
same,inhibition,"[16]; cisplatin combo, at 0.5 µM",-40.7% and -25.4%
same,inhibition,"[16]; cisplatin combo, at 5 µM",-21.7% and -28.6%
same,inhibition,"[16]; measured here: 5 uM single agent, at 5 µM",6.31% and -15%
same,inhibition,[17]; at 0.5 µM,-15.6% (inactive) and -16.2% (inactive)
same,inhibition,"[17]; measured here: with BGB IC20, at 0.5 µM",-17.1% and -31%
same,inhibition,"[17]; measured here: with BGB IC20, at 5 µM",-9.3% and -18.7%
same,inhibition,"[17]; measured here: with cisplatin IC20, at 0.5 µM",-29.3% and -21%
same,inhibition,"[17]; measured here: with cisplatin IC20, at 5 µM",-39.9% and -19.6%
same,inhibition,"[17]; single agent, at 5 µM",0.113% and -3.32%
same,log fold change Tl+ flux,[18],-0.0197 (inactive)
same,log fold change Tl+ flux,[19],0.0114 (inactive)
same,log fold change Tl+ flux,[20],0.0832 (inactive)
Clc1ccc(COC(Cn2ccnc2)c2ccc(Cl)cc2Cl)cc1 (stereo not given),fluorescence ratio,[10],1.02 (inactive)
same,inhibition,[11],3.18% (inactive)
same,inhibition,[12],4.1% (inactive)
same,fluorescence ratio,[13],0.94 (inactive)
same,log fold change Tl+ flux,[18],-0.321 (active)
same,log fold change Tl+ flux,[20],0.279 (active)
